Screening results (PubChem BioAssay)
KB-V1 cytotox: qHTS assay for MDR1-selective chemotherapeutics: Primary screen using the drug-selected MDR subline cells KB-V1 | Potency, µM (doses to about 46.1 µM), hits mostly cytotoxic | KB-V1 MDR cells viability, CellTiter-Glo, 72 h | 400,000 compounds, 3.4% hits; note: % is set by controls: 0 for no effect and ±100 for the full control effect; nearly all actives have a fitted effect of over 60% in size
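KB-V1, DMEM (no phenol red) + 10% FBS; cpd pin-transferred, titration series; 72 h, 37 degrees C; CellTiter-Glo, luminescence. Data normalized, curve-fit.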
ELG1 DNA repair: qHTS screen for small molecules that inhibit ELG1-dependent DNA repair in human embryonic kidney (HEK293T) cells expressing luciferase-tagged ELG1 | HEK293T ELG1-luciferase reporter, luminescence, 16 h; DNA damage induced by 5-fluorouridine | Potency, µM (titrated, usually from 46.1 µM), inactives show at the highest dose activity change, negative = inhibition, actives largely listed as inhibitors | 330,000 compounds, 2.3% hits | AID 504467, 2011; note: % is set by controls: 0 for no effect and ±100 for the full control effect; nearly all actives have a fitted effect of over 55% in size
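Quantitative HTS, concentration-response format. 2,000 cells/well co-treated with 5-fluorouridine and compound, 16 hr in 5% CO2 at 37 °C; ONE-Glo luminescence read after 30 min.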
SW480 rereplic: A quantitative high throughput screen for small molecules that induce DNA re-replication in SW480 colon adenocarcinoma cells; SW480 DNA re-replication, Hoechst DNA content imaging, 48 h; Potency, µM (series often up to 46.1 µM), inactives show at the highest dose re-replication activation, usual class: activators; 340,000 compounds, 1.8% hits; note: % of control where 0% means no effect; nearly all actives have a fitted effect of over 55% in size
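Readout is total intensity of Hoechst-stained nuclei, excited at 405 nm and collected at 500-530 nm. Compound treatment lasted 48 hr at 37 C in 5% CO2 before staining.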
KB-3-1 tox: qHTS assay for MDR1-selective chemotherapeutics: Primary screen using the parental adenocarcinoma cell KB-3-1 | AID 1347075, 2019 | 400,000 compounds, 1.4% hits | KB-3-1 viability, CellTiter-Glo ATP luminescence, 72 h | Potency, µM (doses to about 46.1 µM), usual class: cytotoxic; note: % is set by controls: 0 for no effect and ±100 for the full control effect; nearly all actives have a fitted effect of over 60% in size
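Multi-concentration cytotoxicity screen in KB-3-1 cells grown in DMEM lacking phenol red with 10% FBS. After 72 h at 37 °C with compound, ATP-dependent luminescence was recorded.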
MCF10A rerep: A quantitative high throughput screen for small molecules that induce DNA re-replication in MCF 10a normal breast cells. 350,000 compounds, 2.9% hits. MCF 10A DNA re-replication, Hoechst nuclear intensity, 48 h. Potency, µM (titrated, usually from 46.1 µM), without a hit: top-dose activity, positive = re-replication, usual class: activators; note: % of control where 0% means no effect; nearly all actives have a fitted effect of over 50% in size
Starred values were filed as active, the others as inactive; i = inactive; ? = inconclusive; · = not tested or not shown; [ ] = dose if it differs, or a comment. Compounds with a hit are over-represented: about 8.1% of the library has one in this group of screens. Calls come from the whole dose curve; as a rule, active = well fitted curve in the direction sought with a large enough effect; inconclusive = small, poorly fitted or top-dose-only effect, or another doubt; inactive = no such curve, though single readings can be large; an effect the other way counts as inactive or inconclusive. Potency is the fitted concentration of half-maximal effect.

SMILES	KB-V1 cytotox	ELG1 DNA repair	SW480 rereplic	KB-3-1 tox	MCF10A rerep
CCc1ccc(NC2=CC(=O)C(=O)c3ccccc32)cc1	16µM*	1%	7.3µM*	18µM*	9.2µM*
COc1ccc(OCC(=O)Nc2ccc3c(c2)N(C)C(=O)c2ccccc2S3)cc1	i	·	·	i	·
COc1cccc(CNC(=O)CCC(=O)N2CCOCC2)c1	i	8%	8%	i	-1%
Cc1ccnc(Nc2nc(-c3ccccc3)cs2)c1	i	?	11%	?	13%
O=S(=O)(Nc1cccc(-c2cn3cccnc3n2)c1)c1ccc(F)cc1	21µM*	-3%	-2%	i	0%
CCOC(=O)N1CCN(Cc2nc(N)nc(Nc3ccc(OC)cc3)n2)CC1	i	-11%	2%	i	-8%
O=C(COc1ccccc1)N/N=C/c1ccc([N+](=O)[O-])o1	i	?	-2%	15µM*	9%
O=c1c2ccccc2c(=O)n(-c2ccccc2)n1CCCCBr	i	·	-2%	i	7.3µM*
O=C(O)c1ccccc1OC(C(=O)Nc1cc(Cl)cc(Cl)c1)c1ccccc1 (stereo unspecified)	?	?	?	i	21µM*
CCOc1ccc(NC(=O)N(CCC(C)C)C2CCN(C(C)=O)CC2)cc1	18µM*	1%	-2%	i	-11%
Cc1ccc(S(=O)(=O)NC(=O)Nc2ccc(N(C)C)cc2)cc1	i	?	7.3µM*	?	19%
O=C1C2C3C=CC(C4CC34)C2C(=O)N1/N=C/c1ccc(-c2ccc(F)cc2[N+](=O)[O-])o1 (stereo unspecified)	i	?	0%	i	21%
Cc1ccc(CNC(=O)CSc2nc3ccccc3nc2Cc2ccc(C)cc2)cc1	i	·	·	i	·
CC(C)(C)c1ccc(/C=N/Nc2nncn2N)cc1	i	?	26%	i	12µM*
O=C1NC(=Nc2ccccc2)S/C1=C\c1cccnc1	i	17%	?	i	0%
Cc1ccc(O)c(C(=O)c2cnc3c(c2)CN(C)C(=O)N3)c1	7.9µM*	?	?	?	?
CCOc1ccc(NC(=O)N2CCC(c3ccc(C)cc3)C2)cc1 (stereo unspecified)	21µM*	30%	-8%	i	9%
O=C(Oc1c(-c2ccccc2)c(=O)n2c3c(cccc13)CC2)c1ccccc1	?	?	-3%	?	?
Cc1ccc(-c2csc(N(CCCN(C)C)C(=O)c3ccco3)n2)cc1	?	-7%	?	i	?
CC(OC(=O)c1cccs1)C(=O)NC1CCCCC1C (stereo unspecified)	i	4%	-14%	i	?
Cn1c(-c2ccc(F)cc2)cnc1NCc1ccccc1	21µM*	18%	?	?	?
CCc1c(C)sc(NC(=O)C2CC2c2ccccc2)c1C(N)=O (stereo unspecified)	6.5µM*	?	17%	i	?
CCC(=O)c1ccc(OCCn2cnc3ccccc32)cc1	21µM*	9%	-2%	i	-4%
C=CCn1c(SCc2ccccc2C#N)nnc1-c1cc(Br)ccc1O	3.7µM*	?	11%	?	?
CCCN1C(=O)c2ccccc2NC1c1ccc(OC)c(COc2cccc(OC)c2)c1 (stereo unspecified)	i	·	·	?	·
SMILES	KB-V1 cytotox	ELG1 DNA repair	SW480 rereplic	KB-3-1 tox	MCF10A rerep
O=C(CN1C(=O)c2ccccc2C1=O)Nc1cccc2cccnc12	i	16%	-8%	i	4%
COc1ccc(C)cc1NC(=O)CCc1ccc(S(=O)(=O)N2CCOCC2)cc1	i	-2%	-13%	i	-3%
Cc1nc(-c2ccccn2)sc1C(=O)Nc1ccc(F)cc1	18µM*	-1%	9%	?	?
COc1ccc(NC(=O)CN(c2ccccc2OC)S(C)(=O)=O)c(OC)c1	i	·	·	i	·
O=C(Cc1nnc(NC(=O)Nc2ccc(F)cc2)s1)NCc1ccccc1	?	0%	2%	i	3%
Cc1cc(C)n(-c2ccc(C(=O)Nc3ccc(S(=O)(=O)N(C)C)cc3)cc2)n1	?	?	-4%	i	?
CC(NC(=O)CCCCCCN1C(=O)c2ccccc2C1=O)c1ccc2c(c1)CCCC2 (stereo unspecified)	i	23µM*	-2%	i	2%
Cc1cc(C)n2nc(C(=O)OCC(=O)Nc3cc(S(=O)(=O)N4CCOCC4)ccc3Cl)nc2n1	i	·	0%	i	20%
COc1ccc2c(CNCc3cccs3)c(C(=O)O)n(Cc3ccc(F)cc3)c2c1	i	·	·	16µM*	·
CCOC(=O)Cc1ccc(NC(=O)c2ccc(C(C)(C)C)cc2)cc1	?	18µM*	-19%	?	2%[9.22 µM]
COC(=O)c1c(NC(=O)CCS(=O)(=O)c2ccccc2)sc2c1CCN(C)C2	·	2%	?	·	?
Cn1c(=O)cc(OCC(=O)N2CCCc3ccccc32)c2ccccc21	15µM*	2%	-4%	i	7%
O=C(Nc1ccccc1)c1ccc(NCC2CCCO2)c(S(=O)(=O)N2CCOCC2)c1 (stereo unspecified)	?	23µM*	-6%	i	0%
COc1cc(OC)cc(C(=O)N[C@H](C(=O)NC2=NCCS2)C(C)C)c1	12µM*	-4%	-1%	i	-1%
C=C1C(=O)[C@]23C[C@H]1CCC2[C@]1(C)CCC[C@@](C)(C(=O)O)C1C[C@@H]3O (stereo partly specified)	?	·	·	8.2µM*	·
COc1cccc(C(=O)Cn2c(=N)n(C)c3ccccc32)c1	i	?	0%	10µM*	6%
c1ccc(-c2nnc(-c3ccccc3)c(-c3c[nH]c4ccccc34)n2)cc1	i	-6%	12%	i	24%
CC(NC(=O)CN1C(=O)NC2(CCCCC2)C1=O)c1ccc(S(N)(=O)=O)cc1 (stereo unspecified)	i	·	6.5µM*	i	?
CCN(c1ccccc1)S(=O)(=O)c1ccc(-c2cc(C)no2)s1	i	·	·	?	·
COc1ccccc1CCN1CCCC(CN(C)CC(C)(C)CO)C1 (stereo unspecified)	?	-5%	-2%	i	?
Cc1nc(Cn2c3ccc(NC(=S)NC4CCCCC4)cc3c(=O)n2C)cs1	i	·	·	i	·
COc1ccc(C)cc1S(=O)(=O)N1CCN(C(=O)c2ncoc2-c2ccccc2F)CC1	?	4%	-1%	i	16%
